Results filed as inconclusive are left out. Where a call stands in place of a potency, no number is given. The source made the active and inactive calls. Calls come from the whole dose curve; as a rule, active = well fitted cell-killing curve with a large enough effect in the repeat runs; inconclusive = weak or mixed curves, or effect the other way; inactive = flat fitted curve, though single readings scatter.
Tests used:
[1] = cAMP Responsive Elements (CRE) small molecule antagonists, cell-based qHTS assay: qHTS cell viability counter screen (AID 2060913); settings: CRE-bla HEK293T viability, CellTiter-Glo luminescence, 5 h; series mostly up to 92.4 µM; note: nearly all actives have a fitted effect of over 40% in size
Procedure, shortened: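 Steps: cells plated and held 18 hrs at 37 C/5% CO2; compounds and NKH477 (0.25 uM final) added; 3 hrs incubation; reporter substrate read; CellTiter-Glo added to measure cytotoxicity by luminescence.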

[2] = cAMP Responsive Elements (CRE) small molecule agonists, cell-based qHTS assay: qHTS cell viability counter screen (AID 2060914); settings: CRE-bla HEK293T viability, CellTiter-Glo luminescence, 5 h; series mostly up to 92.4 µM;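 note: viability read after 3 h of compound exposure; nearly all actives have a fitted effect of over 50% in size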
Procedure, shortened: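 Cytotoxicity counter screen multiplexed with the CRE-bla reporter assay in HEK 293T cells: 3 h compound exposure at 37 °C, followed by CellTiter-Glo luminescence measured in the same wells.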

| Compound | Potency [1] | Potency [2] |
| --- | --- | --- |
| CCCCN(CCCC)CCCCCCN(CCCC)CCCC | inactive | inactive |
| CN(C)C(=O)Oc1ccc[n+](C)c1 | inactive | inactive |
| N#CSCC(=O)O | inactive | inactive |
| CN(C)C(=O)Oc1cccc([N+](C)(C)C)c1 | inactive | inactive |
| CC(C)(C)c1cc(CO)cc(C(C)(C)C)c1O | inactive | inactive |
| C[C@]12CC[C@@H]3c4ccc(O)cc4C[C@@H](CCCCCCCCCS(=O)CCCC(F)(F)C(F)(F)F)[C@H]3[C@@H]1CC[C@@H]2O (stereo not given in full) | inactive | inactive |
| Cn1cc(S(C)=O)c(=O)c2ccc(F)cc21 (stereo not given) | inactive | inactive |
| CCOC(=O)C1=C(C)NC(C)=C(C(=O)OC)C1c1cccc(Cl)c1Cl (stereo not given) | inactive | inactive |
| CC(C)[C@@H]1CC[C@@H](C)CC1=O | inactive | inactive |
| COC(=O)CCC(=O)OC | inactive | inactive |
| Cc1ccc(N)cc1[N+](=O)[O-] | inactive | inactive |
| CC(=O)N[C@@H](CS)C(=O)O | inactive | inactive |
| C=CC(=O)CC | inactive | inactive |
| Cc1ccc(C(=O)O)cc1[N+](=O)[O-] | inactive | inactive |
| CCCOC(=O)CCCCC(=O)OCCC | inactive | inactive |

Reference: PubChem BioAssay (Tox21)
